Source: PubChem BioAssay (EPA / NIEHS)
Several values for one entry are separate records, joined by “and”; a condition that tells them apart may be missing. Identical values can stand only once. Results filed as inconclusive are left out. Activity calls are given as the source filed them. The calls were made as follows: active = hit-call score of the fitted dose curve at least 0.9, where 1 is the maximum; inconclusive = response in the unintended direction; inactive = score below 0.9.

Target: human Matrix Metalloproteinase-9 (MMP9), MMP9 (gene 4318) (UniProt P14780)
Experiment: NVS_ENZ_hMMP9: NovaScreen (NVS) Enzymatic Assay for human Matrix Metalloproteinase-9 (MMP9) (AID 2283190);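 also: active means inhibition seen as loss of fluorescence signal versus DMSO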
Experimental: NVS_ENZ_hMMP9 is a biochemical, single-readout assay that uses extracted gene-proteins in a cell-free assay. Measurements were taken 1 hour after chemical dosing in a 96-well plate.NVS_ENZ_hMMP9 is one of one assay component(s) measured or calculated from the NVS_ENZ_hMMP9 assay. It is designed to make measurements of enzyme activity, a form of enzyme reporter, as detected with fluorescence intensity signals by Fluorescence technology.Data from the assay component NVS_ENZ_hMMP9 was analyzed into 1 assay endpoint. This assay endpoint, NVS_ENZ_hMMP9, was analyzed in the positive analysis fitting direction relative to DMSO as the negative control and baseline of activity. Using a type of enzyme reporter, loss-of-signal activity can be used to understand changes in the enzymatic activity as they relate to the gene MMP9. Furthermore, this assay endpoint can be referred to as a primary readout, because this assay has produced multiple assay endpoints where this one serves a enzymatic activity function. To generalize the intended target to other relatable targets, this assay endpoint is annotated to the protease intended target family, where the subfamily is matrix metalloproteinase.
Binding assays used specific radioligands (tritiated, iodinated) with non-radioactive competitive displacement ligands in agonist or antagonist protocols (as indicated) and various reference compounds and inhibitors to titrate specific binding to receptors and transporters. Most enzyme assays (CYPs, kinases, phosphatases, proteases, HDACs) used recombinant protein and specific substrates (fluorescence mostly, some colorimetric and radioactive) and inhibitors, followed by a biochemical separation of substrate and product. All assays for the biochemical HTS were initially run in duplicate at a single concentration (10 uM for CYP450 assays and 25 uM for all others). […] Each assay was run with positive and negative controls, and concurrent controls on every plate. The follow-up (secondary) screen tested active chemical-pairs in concentration series, as well as a few additional assays not tested in the primary screen, some selected negative inactives, and several cases re-run in the concentration series for confirmatory purposes.

Chain of human Matrix Metalloproteinase-9 (MMP9), MMP9 (gene 4318) (P14780 whole entry, looked up): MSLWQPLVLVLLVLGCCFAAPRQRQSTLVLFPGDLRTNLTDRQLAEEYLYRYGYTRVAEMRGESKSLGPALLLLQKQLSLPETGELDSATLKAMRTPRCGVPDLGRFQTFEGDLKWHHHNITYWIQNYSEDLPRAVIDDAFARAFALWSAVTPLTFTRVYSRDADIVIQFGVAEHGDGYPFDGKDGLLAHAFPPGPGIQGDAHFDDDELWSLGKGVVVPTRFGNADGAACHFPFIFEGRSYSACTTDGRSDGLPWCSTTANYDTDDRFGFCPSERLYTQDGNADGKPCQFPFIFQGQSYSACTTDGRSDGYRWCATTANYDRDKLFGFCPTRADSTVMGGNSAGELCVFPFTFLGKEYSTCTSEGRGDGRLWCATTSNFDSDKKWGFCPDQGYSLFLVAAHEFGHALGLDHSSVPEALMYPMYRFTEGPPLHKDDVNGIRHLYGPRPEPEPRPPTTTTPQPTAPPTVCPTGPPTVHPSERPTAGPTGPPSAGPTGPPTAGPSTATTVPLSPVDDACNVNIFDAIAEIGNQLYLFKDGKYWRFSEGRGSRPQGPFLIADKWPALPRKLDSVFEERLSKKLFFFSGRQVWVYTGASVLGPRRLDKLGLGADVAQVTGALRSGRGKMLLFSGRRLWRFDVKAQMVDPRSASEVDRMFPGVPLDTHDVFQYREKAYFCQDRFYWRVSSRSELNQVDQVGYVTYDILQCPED

Structure (SMILES) | AC50 | outcome
C[N+](C)(C)Cc1ccccc1 | 8.55 µM (active) and 5.15 µM (active) | –
OC[P+](CO)(CO)CO | 1.27 µM (active) and 3.16 µM (active) | –
CC(C)(C#N)N=NC(C)(C)C#N | 6.44 µM (active) | –
CCOC(=O)CCN(SN(C)C(=O)Oc1cccc2c1OC(C)(C)C2)C(C)C | 3.66 µM (active) | –
CC(C)(C)c1cc([N+](=O)[O-])cc(C(C)(C)C)c1O | 1.64 µM (active) | –
CCOP(=O)(OCC)OC(=CCl)c1ccc(Cl)cc1Cl | 22.8 µM (active) | –
C#CCOC(=O)/C=C(C)/C=C/CC(C)CCCC(C)C (centres undefined) | 7.1 µM (active) | –
[Cl][Sn]([c]1ccccc1)([c]1ccccc1)[c]1ccccc1 | – | inactive
O=c1oc2ccccc2c(O)c1C(CC(O)c1ccc(-c2ccc(Br)cc2)cc1)c1ccccc1 (centres undefined) | 0.436 µM (active) | –
CCCCN(CCCC)C(=S)[S-].CCCCN(CCCC)C(=S)[S-].[Ni+2] | 12.5 µM (active) | –
CC1(C)[C@H](C(=O)O[C@H](C#N)c2cccc(Oc3ccccc3)c2)[C@@H]1/C=C(\Cl)C(F)(F)F | 7.08 µM (active) | –
Oc1c(Br)cc(Br)cc1Br | – | inactive
CC(C)(c1ccccc1)c1cc(-n2nc3ccccc3n2)c(O)c(C(C)(C)c2ccccc2)c1 | 1.24 µM (active) | –
BrCCCCBr | 15.3 µM (active) | –
